{"source": "PubChem BioAssay AID504727", "about": "(Broad Institute, 2011)", "note": "Values without a mark were called inactive. Active and inactive are the calls of the source.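 The calls were made as follows: active = fitted half-maximal concentration AC50 at or below ten times the highest valid tested dose, with signal falling as DNA is displaced (actives reach about 34 µM in these data); inconclusive = flat fit at moderate signal loss, or poor fit quality; inactive = the rest, including signal rising instead of falling.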", "data": [{"experiment": "DNA intercalators displacing acridine orange, dose response, artefact control for KSHV LANA DNA-binding inhibitor project, biochemical, fluorescence polarization, cherry-picked samples, set 2 (AID 504727);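 as to activity change, negative = DNA displacement: 0% = median of neutral control wells and -100% = mitoxantrone positive control wells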", "details": "AC50: Acridine orange-DNA displacement; series mostly up to 35 µM; activity change, negative = DNA displacement: at the top concentration", "units": {"activity change, negative = DNA displacement": "%"}, "values": [{"smiles": "CCCCNc1c2c3c(cccc3n(C)c1=O)C(=O)c1ccccc1-2", "AC50": "2.25 µM (active)"}, {"smiles": "O=c1cc(-c2ccc(O)c(O)c2)oc2cc(O[C@@H]3O[C@H](CO)[C@@H](O)[C@H](O)[C@H]3O)cc(O)c12", "activity change, negative = DNA displacement": -6.28}, {"smiles": "Cc1cccc(N2C(=O)c3cccc4c(N)ccc(c34)C2=O)c1", "AC50": "4.82 µM (active)"}, {"smiles": "O=C(O)CC(C(=O)O)N1C(=O)/C(=C/C=C/c2ccco2)SC1=S", "note": "(stereo not drawn)", "activity change, negative = DNA displacement": 5.71}, {"smiles": "Cc1nn(CC(=O)c2ccc(Br)s2)c(C)c1[N+](=O)[O-]", "activity change, negative = DNA displacement": 21.5}, {"smiles": "COc1ccc(-c2n[nH]c(=S)n2-c2ccc(C)cc2)cc1", "activity change, negative = DNA displacement": 6.18}, {"smiles": "Nc1ccc(-c2nc3ccc(C(=O)O)cc3s2)cc1", "activity change, negative = DNA displacement": 0.547}, {"smiles": "CNc1ccc2c3c(cccc13)C(=O)N(C)C2=O", "AC50": "0.872 µM (active)"}, {"smiles": "Cc1cc(C)n(CCC(=O)N/N=C/c2ccc(O)cc2O)n1", "activity change, negative = DNA displacement": 4.84}, {"smiles": "O=c1c2cc(O)c(O)cc2oc2cc(O)c(C3OC(CO)C(O)C(O)C3O)c(O)c12", "note": "(stereo not drawn)", "activity change, negative = DNA displacement": 2.47}, {"smiles": "CCOC(=O)c1sc(NC(=O)CSC(=S)N2CCN(C)CC2)nc1C", "activity change, negative = DNA displacement": 2.26}, {"smiles": "O=C(O)Cc1ccc(N=Nc2c(O)c(C(=O)O)cc3ccccc23)cc1", "activity change, negative = DNA displacement": 3.29}, {"smiles": "O=C(O)c1ccc2c(c1)C(=O)/C(=C\\c1ccco1)C2=O", "activity change, negative = DNA displacement": 2.7}, {"smiles": "CC(C)(C)OC(=O)N1CCC[C@H]1c1nnc(SCc2cccc(Cl)c2)o1", "activity change, negative = DNA displacement": 4.37}, {"smiles": "CCOC(=O)C(C)(C)N(Cc1ccccc1C)S(=O)(=O)c1ccc(Cl)c([N+](=O)[O-])c1", "activity change, negative = DNA displacement": 3.3}, {"smiles": "CN1CCN(CCCNC(=O)c2cc3c(-c4ccc(Cl)cc4)nn(C)c3s2)CC1", "activity change, negative = DNA displacement": -6.74}, {"smiles": "COc1cc(SC)ccc1C(=O)OCC(=O)N1CCN(C(C)=O)CC1", "activity change, negative = DNA displacement": 0.039}, {"smiles": "COc1cccc2c1C(=O)c1c(O)c3c(c(O)c1C2=O)CC(O)(C(C)=NNC(=O)c1ccc(Cl)c(Cl)c1)CC3OC1CC(N)C(O)C(C)O1", "note": "(stereo not drawn)", "AC50": "2.05 µM (active)"}, {"smiles": "CCCC1(C2CCCC2)NC(=O)NC1=O", "note": "(stereo not drawn)", "activity change, negative = DNA displacement": 4.46}, {"smiles": "CN1C(=O)NC(c2ccccc2[N+](=O)[O-])C2=C1CCCC2=O", "note": "(stereo not drawn)", "AC50": "29.7 µM (active)"}, {"smiles": "Cc1nn(C)c(C)c1N1C(=O)c2cccc3c(N)ccc(c23)C1=O", "AC50": "0.768 µM (active)"}, {"smiles": "Cc1ccc(NC(=O)CN2C(=O)N/C(=C/c3cccn3-c3ccc(C(=O)O)cc3)C2=O)cc1", "activity change, negative = DNA displacement": 25}, {"smiles": "Cc1cc(NC(=O)CSc2nnc(COc3cccc(C)c3C)n2C)no1", "activity change, negative = DNA displacement": 5.58}, {"smiles": "O=C(CCCN1C(=O)/C(=C\\c2ccco2)SC1=S)Nc1ccc(O)cc1C(=O)O", "activity change, negative = DNA displacement": -7.15}, {"smiles": "c1ccc(-c2cn3nc(-c4ccccc4)c(-c4ccccc4)nc3n2)cc1", "AC50": "23 µM (active)"}, {"smiles": "CN(c1ccc(OCC(=O)OCC(=O)c2c(N)n(C)c(=O)n(C)c2=O)cc1)S(=O)(=O)c1ccc2ccccc2c1", "activity change, negative = DNA displacement": 7.45}, {"smiles": "Cc1ccc(C)c(OCC(=O)N(Cc2nnc(-c3ccccc3Cl)o2)C2CC2)c1", "activity change, negative = DNA displacement": 1.6}, {"smiles": "O=c1ccc2c(-c3ccccc3S(=O)(=O)O)c3ccc(O)c(O)c3oc-2c1O", "activity change, negative = DNA displacement": -1.5}, {"smiles": "CCCCn1nc(CC(=O)O)c2ccccc2c1=O", "activity change, negative = DNA displacement": 2.89}, {"smiles": "COc1ccc(C)cc1NC(=O)C(OC(=O)c1cnccn1)c1ccccc1", "note": "(stereo not drawn)", "activity change, negative = DNA displacement": 0.816}, {"smiles": "c1ccc2[nH]c3cc4ncnc4cc3nc2c1", "AC50": "11.7 µM (active)"}, {"smiles": "CC(C)=C1C2C=CC1C(C(=O)Nc1cc(C)ccc1C)C2C(=O)O", "note": "(stereo not drawn)", "activity change, negative = DNA displacement": 1.34}, {"smiles": "CCN(CCCNC(=O)Cn1cc2c(n1)CCCC2)c1cccc(C)c1", "activity change, negative = DNA displacement": 1.96}, {"smiles": "O=C1c2ccccc2C(Nc2ccc3c(c2)OCCO3)N1Cc1ccc2c(c1)OCO2", "note": "(stereo not drawn)", "activity change, negative = DNA displacement": 3.63}, {"smiles": "CC(=O)Oc1ccc2c(c1)Oc1cc(OC(C)=O)ccc1C21OC(=O)c2ccccc21", "AC50": "8.39 µM (active)"}, {"smiles": "Nc1ccc2cc3[nH]c4cc(N)ccc4c3nc2c1", "AC50": "1.48 µM (active)"}, {"smiles": "N#CC1=C(N)Oc2ccc3ccc(O)cc3c2C1c1ccsc1", "note": "(stereo not drawn)", "activity change, negative = DNA displacement": 4.01}, {"smiles": "Fc1ccc(C2=CC(c3ccc(Br)o3)n3ncnc3N2)cc1", "note": "(stereo not drawn)", "AC50": "11.7 µM (active)"}]}]}
